# Data as given in PubChem BioAssay (EPA / NIEHS).
# Activity calls are given as the source filed them. How the source made its calls: active means hit-call score of the fitted dose curve at least 0.9, where 1 is the maximum; inactive means score below 0.9.
# Read-out: MYC, MYC (gene 4609)
# Assay: LTEA_HepaRG_MYC: Life Technologies and Expression Analysis (LTEA) Assay for MYC using HepaRG (AID 2283518)
# Details: mRNA level, 48 h; actives raise or lower the signal
# Method in brief: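 qRT-PCR read-out of MYC transcript (Fluidigm TaqMan, housekeeping-normalized) after 48 h chemical exposure of HepaRG cells; eight concentrations, top 100 uM, half-log steps. Bidirectional curve fitting against 0.5% DMSO vehicle baseline.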
Compound,outcome,AC50
COc1cc(Cl)c(OC)cc1Cl,inactive,
N#CN=C1SCCN1Cc1ccc(Cl)nc1,inactive,
COc1ccc(-c2ccccc2)cc1NNC(=O)OC(C)C,inactive,
C=CCOC(=O)C(C)(C)OC(=O)c1cc(-n2c(=O)cc(C(F)(F)F)n(C)c2=O)ccc1Cl,inactive,
COCc1cnc(C2=NC(C)(C(C)C)C(=O)N2)c(C(=O)O)c1 (stereo unspecified),inactive,
CCOc1nc(C(Cl)(Cl)Cl)ns1,,1.03 µM (active)
Cc1nc(N(C)C)nc(OC(=O)N(C)C)c1C,inactive,
O=C(O)c1c(Cl)ccc2cc(Cl)cnc12,inactive,
COC(=O)NC(=S)Nc1ccccc1NC(=S)NC(=O)OC,inactive,
CCC(C)n1c(=O)[nH]c(C)c(Br)c1=O (stereo unspecified),,24.8 µM (active)
COP(=S)(OC)SCn1nnc2ccccc2c1=O,inactive,
CCCCC(O)(Cn1cncn1)c1ccc(Cl)cc1Cl (stereo unspecified),,74.7 µM (active)
Cc1cc(C)nc(Nc2ccccc2)n1,inactive,
CCSC(=O)N1CCCCCC1,inactive,
O=P(O)(O)CCCl,inactive,
CC(C)Oc1cccc(NC(=O)c2ccccc2C(F)(F)F)c1,inactive,
CC(C)(C)C(=O)C(Oc1ccc(Cl)cc1)n1cncn1 (stereo unspecified),inactive,
Nc1cnn(-c2ccccc2)c(=O)c1Cl,inactive,

Compound,outcome,AC50
CCN(CC)c1nc(C)cc(OP(=S)(OC)OC)n1,inactive,
CCCN(CC)CC1COC2(CCC(C(C)(C)C)CC2)O1 (stereo unspecified),inactive,
Nc1c(Cl)c(Cl)nc(C(=O)O)c1Cl,inactive,
CC(C)C1(C)N=C(c2ncccc2C(=O)O)NC1=O (stereo unspecified),inactive,
COC(=O)N(C(=O)N1CO[C@@]2(C(=O)OC)Cc3cc(Cl)ccc3C2=N1)c1ccc(OC(F)(F)F)cc1,inactive,
CC(C)NC(=O)N1CC(=O)N(c2cc(Cl)cc(Cl)c2)C1=O,,13.2 µM (active)
CCOP(=S)(OCC)Oc1nc(Cl)n(C(C)C)n1,inactive,
CCCC(=NOCC)C1=C(O)CC(CC(C)SCC)CC1=O (stereo unspecified),inactive,
COCC(=O)N(c1c(C)cccc1C)C(C)C(=O)OC (stereo unspecified),inactive,
COP(=O)(OC)O/C(C)=C/C(=O)N(C)C,inactive,
CC1(C)C(C(=O)OC(C#N)c2cccc(Oc3ccccc3)c2)C1(C)C (stereo unspecified),inactive,
CS(=O)(=O)c1ccc(C(=O)C2C(=O)CCCC2=O)c([N+](=O)[O-])c1,inactive,
CCCCC(C#N)(Cn1cncn1)c1ccc(Cl)cc1 (stereo unspecified),inactive,
CN=C=S,inactive,
Clc1cccc(C(Cl)(Cl)Cl)n1,inactive,
CCNP(=S)(OC)O/C(C)=C/C(=O)OC(C)C (stereo unspecified),inactive,
Cc1cnc(C2=NC(C)(C(C)C)C(=O)N2)c(C(=O)O)c1 (stereo unspecified),inactive,
COc1cc(OC)nc(NC(=O)NS(=O)(=O)c2ncccc2OCC(F)(F)F)n1,inactive,
